Cruzain inh noDet: inhibitors of Trypanosoma cruzi cruzain without detergent | purified cruzain, Z-FR-AMC fluorescence, no detergent | AID 1476 | Potency, µM, without a hit: max response, negative = inhibition, most hits filed as inhibitors | 200,000 compounds, 2.3% hits;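 further: plate controls were enzyme without inhibitor for no effect and buffer without enzyme for full effect; nearly all actives have a fitted effect of over 40% in size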
Target sequence (P25779 123-467 limits assumed): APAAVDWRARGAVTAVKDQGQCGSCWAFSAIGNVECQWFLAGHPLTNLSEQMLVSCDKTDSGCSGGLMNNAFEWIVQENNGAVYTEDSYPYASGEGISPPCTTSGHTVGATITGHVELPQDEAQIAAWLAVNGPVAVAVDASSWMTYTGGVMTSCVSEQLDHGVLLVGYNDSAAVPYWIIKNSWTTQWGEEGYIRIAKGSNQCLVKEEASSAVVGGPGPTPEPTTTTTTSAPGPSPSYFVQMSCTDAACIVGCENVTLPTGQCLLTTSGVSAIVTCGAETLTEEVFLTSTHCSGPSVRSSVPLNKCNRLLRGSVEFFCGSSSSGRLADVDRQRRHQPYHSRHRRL
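Purified cruzain at 1.5 nM, pre-incubated 15 min with compound at room temperature in 100 mM sodium acetate pH 5.5, 5 mM DTT, 0.00005% Triton X-100. Reaction started with 2 uM Z-FR-AMC; AMC fluorescence increase over 60 s gives rate.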
Cruzain Triton: blocks cruzain activity in presence of Triton detergent; P25779; purified cruzain, Z-FR-AMC fluorescence, 0.01% Triton; Potency, µM, for inactives: max response, negative = inhibition, hits mostly inhibitors; 200,000 compounds, 0.43% hits; AID 1478;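 further: plate controls were neutral wells for no effect and buffer without enzyme for full effect; nearly all actives have a fitted effect of over 40% in size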
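Read-out: AMC fluorescence (360 nm excitation, 450 nm emission), four reads over 2 min, first-to-third difference used. Conditions: cruzain 1.5 nM, Z-FR-AMC 2 uM, pH 5.5 acetate, 5 mM DTT, 0.01% Triton X-100.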
The depositor's hits bear a star; ? = inconclusive; . = no result shown. An excerpt weighted towards active compounds, which were near 2.4% of everything screened. The call rests on the fitted dose curve; in most records, active means well fitted curve in the direction sought with a large enough effect; inconclusive means small, poorly fitted or top-dose-only effect, or another doubt; inactive means no such curve, though single readings can be large; an effect the other way counts as inactive or inconclusive. Potency means the concentration at half of the fitted maximal effect.

SMILES	Cruzain inh noDet	Cruzain Triton
COc1ccc(NC(=O)c2ccc3c(c2)CCN3S(=O)(=O)c2ccc(C)cc2)cc1Cl	7.94µM*	1.1%
CCOc1ccc(-c2cc(C(=O)NCc3ccc(OC)cc3)c3c(-c4ccc(F)cc4)[nH]nc3n2)cc1	12.0%	2.4%
N#Cc1nc(-c2ccc(F)cc2)oc1NCCN1CCOCC1	-3.4%	-3.8%
COc1ccccc1NC(=O)c1cc(S(=O)(=O)N2CCN(c3ccccc3Cl)CC2)ccc1F	10µM*	0.7%
CCC(C)C1NC(=O)C(CCNCS(=O)(=O)O)NC(=O)C(NC(=O)C(CCNCS(=O)(=O)O)NC(=O)C(NC(=O)C(CCNCS(=O)(=O)O)NC(=O)CCCCC(C)C)C(C)O)CCNC(=O)C(C(C)O)NC(=O)C(CCNCS(=O)(=O)O)NC(=O)C(CCNCS(=O)(=O)O)NC(=O)C(C(C)CC)NC1=O (configuration not stated)	?	-5.6%
COc1ccc(NC(=O)C(Cc2ccccc2)NS(=O)(=O)c2ccc3c(c2)CCC(=O)N3)c(OC)c1 (configuration not stated)	-6.4%	-0.5%
CCCn1c(C)cc(C(=O)CSc2nc3ccccc3c(=O)n2Cc2ccco2)c1C	-21.2%	-4.4%
COc1ccc(-n2nc3c(N4CCCC(C(=O)NCCc5ccc(C)cc5)C4)nnc(C)c3c2C)cc1 (configuration not stated)	0.6%	-2.8%
O=C(Cn1nc(-c2ccc(Cl)cc2)c2ccccc2c1=O)Nc1cccc(Br)c1	-8.0%	-3.5%
CCC(=O)Nc1nnc(SCC(=O)N2c3ccccc3CC2C)s1 (configuration not stated)	12.6µM*	3.55µM*
N#Cc1ccc(NC(=O)Nc2ccc(Cl)cc2)cc1	10µM*	-0.7%
Cc1ccc(C)c(N2CCN(C(=O)c3cc4ccc5cccnc5c4[nH]3)CC2)c1	-25.8%	-6.8%
Cc1ccc(C)c2sc(NC(=O)c3ccc(N4C(=O)CCC4=O)cc3)nc12	20µM*	1.7%
c1ccc2oc(C3=NNC(=NC4CC4)SC3)cc2c1	15.8µM*	-11.1%
CSc1cccc(NS(=O)(=O)c2ccc3[nH]cc(C(=O)N4CCCC4)c(=O)c3c2)c1	1.5%	-4.2%
CC1CCN(c2ccc(/C=C(\C#N)c3nn(-c4ccccc4)c(N)c3C#N)cc2[N+](=O)[O-])CC1	-10.6%	-2.6%
O=C(CNC(=O)c1ccc(Cl)cc1)OCC(=O)c1ccc2c(c1)OCCO2	10µM*	8.91µM*
COc1cccc(OC)c1C(=O)NC(=S)Nc1ccc2c(c1)C(=O)N(C)C2=O	-2.0%	-2.7%
O=C(Nc1cc(Cl)cc(Cl)c1)c1ccc(F)c(S(=O)(=O)N2CCc3ccccc32)c1	15.8µM*	0.9%
CC(/C=N/Nc1nnc2c(n1)[nH]c1ccccc12)=C\c1ccco1	10µM*	-1.8%
O=C(CCc1nc2ccccc2c(=O)[nH]1)OCC(=O)c1ccc(C2CCCCC2)cc1	15.8µM*	-5.0%
O=C(CNC(=O)c1ccccc1F)OCC(=O)N1CCCCC1	?	15.8µM*
O=C(/C=C/c1ccccc1Cl)NC(=S)Nc1ccccc1C(=O)NC1CCCCC1	3.98µM*	1.5%
O=C(c1ccc(-c2ccc(Cl)cc2)o1)N1CCN(c2ccc([N+](=O)[O-])cc2Cl)CC1	7.94µM*	-4.3%
Cc1ccc(OCCCSc2nc(-c3ccc(C(C)(C)C)cc3)nc3cc(=O)[nH]n23)cc1C	?	-1.0%
SMILES	Cruzain inh noDet	Cruzain Triton
COc1cc(NC(=S)NC(=O)c2ccccc2C)ccc1NC(=O)c1cccs1	-21.1%	0.6%
Cc1ccc(-c2csc(Cc3nc(-c4cc5ccccc5oc4=O)cs3)n2)cc1	6.31µM*	2.2%
O=C(Nc1ccc(Cl)cc1Cl)c1ccc(-c2ccccc2)cc1	25.1µM*	0.0%
COC(=O)Cn1c(=NC(=O)c2nc3ccccc3s2)sc2cc(S(C)(=O)=O)ccc21	17.2%	-8.3%
CCOC(=O)C(CC)Sc1nnc2c3cc(C)ccc3n(C)c2n1 (configuration not stated)	?	-13.0%
CCOC(=O)c1c(C)n(Cc2ccco2)c2c1cc(O)c1ccccc12	25.1µM*	-1.8%
O=C(Nc1nc2c(ccc3ccccc32)s1)c1ccco1	-20.0%	-12.0%
COc1ccc2c(C)cc(SCC(=O)Nc3nsc(-c4ccccc4C)n3)nc2c1	?	0.1%
O=C(CNC(=O)C1CCCCC1)Nc1ccccc1	-11.3%	-1.6%
COc1ccc(-c2cc(=O)oc3cc4occ(C)c4cc23)cc1	-16.9%	-1.9%
COc1ccc(-c2cc(C(=O)Nc3sc4c(c3C(N)=O)CCC(C)C4)no2)cc1 (configuration not stated)	-4.0%	-2.1%
COCC(C)NC(C(=O)Nc1ccc(C)c(Cl)c1)c1ccccc1 (configuration not stated)	-2.1%	-0.4%
CCOC(=O)c1sc(N/N=C/c2ccccc2)nc1C	?	-6.3%
O=C1N=C(N2CCN(c3ccccc3)CC2)S/C1=C/c1cccs1	-22.8%	-15.9%
Oc1c(Cl)cc(Cl)cc1Cl	.	-0.8%
COc1ccc(/C=C/C(=O)Nc2ccccc2C(=O)O)cc1OC	-16.0%	-6.7%
O=C(OCC1CCCO1)c1ccc2c(c1)N(Cc1cccc(Cl)c1)C(=O)c1ccccc1S2(=O)=O (configuration not stated)	-13.1%	-2.4%
Clc1cccc(N2CCN(c3nc4ccccc4c4nc(-c5ccccc5)nn34)CC2)c1	-0.8%	0.7%
O=C(NCCc1ccc(Cl)cc1)C(=O)NCC(c1ccco1)S(=O)(=O)c1ccc(Cl)cc1 (configuration not stated)	5.6%	-1.3%
CC(C)NC(=O)c1ccc(CSc2nc3ccncc3n2Cc2cccc(F)c2)cc1	19.8%	-3.6%
CCOC(=O)c1sc(NC(=O)/C=C/c2ccccc2)nc1C	25.1µM*	-1.1%
NC(=S)N=Nc1c(O)n(Cc2ccc(F)cc2)c2ccccc12	?	12.6µM*
CCc1ccc(NC(=O)C(C)OC(=O)c2cccc(S(=O)(=O)N3CCc4ccccc4C3)c2)cc1 (configuration not stated)	15.8µM*	-1.8%
CCCNc1oc(-c2cccc3ccccc23)nc1C#N	3.16µM*	?
O=C(Nc1nc(-c2ccco2)c(-c2ccco2)s1)C1CCC1	-6.0%	-9.2%
SMILES	Cruzain inh noDet	Cruzain Triton
CCOc1ccccc1NC(=O)COC(=O)C(CC(C)C)N1C(=O)C2CC=CCC2C1=O (configuration not stated)	7.9%	-26.1%
COc1ccc(OC)c(CNC(=O)c2ccc3c(c2)c(C)c(C)n3Cc2ccc(Cl)cc2)c1	7.94µM*	1.8%
O=C1N(Cc2cccc(C(F)(F)F)c2)c2ccccc2S(=O)(=O)N1c1cccc(Cl)c1	?	-3.1%
CCN(CCO)c1ncnc2c1sc1nc(C(C)C)c3c(c12)CC(C)(C)OC3	?	-0.9%
O=C(NCCC1=CCCCC1)c1ccc2c(c1)N(Cc1cccc(Cl)c1)C(=O)c1ccccc1S2=O (configuration not stated)	12.6µM*	-1.5%
CN(C)c1nc(N2CCOCC2)nc(N(c2ccccc2)c2ccccc2)n1	?	-1.3%
CCCOC(=O)c1ccc(-c2ccc(C=O)o2)cc1	-6.1%	-9.8%
N[C@@H](Cc1ccccc1)c1nnc(SCc2ccccc2Cl)o1	18.3%	4.0%
CC1CCc2nn(CC(=O)Nc3cccc(C(F)(F)F)c3)c(=O)cc2C1 (configuration not stated)	-0.3%	-0.2%
COC(=O)c1cc(NS(=O)(=O)c2ccc3c(c2)OCCO3)ccc1Cl	10.4%	-9.6%
